Bioassay records: PubChem BioAssay, National Center for Advancing Translational Sciences (NCATS)
JMJD2A Tudor inh = inhibitors of human JMJD2A Tudor domain. O75164. AlphaScreen JMJD2A-Tudor / H3K4me3 peptide binding. Potency, µM (series often up to 114 µM), actives largely listed as inhibitors. 4.4% of 390,000 active; note: nearly all actives have a fitted effect of over 50% in size
PI5P4Ka inh = blocks human PI5P4K alpha kinase activity | PI5P4Kalpha enzyme, ADP-Glo luminescence, 60 min; hits give low values | 1.2% of 330,000 active | max response, %; active = max response of -50% or lower; inconclusive = between -30% and -50%; inactive = -30% or higher; note: value at the top dose of about 77 µM
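Luminescence from ADP-Glo served as readout of PI5P4Kalpha activity in a qHTS format. Reaction: enzyme, substrate, compound, ATP at 5 microM final, 60 min at RT.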
HP1b binding inh = HP1-beta chromodomain-methylated histone interaction inhibition. AlphaScreen HP1-beta / biotin-H3K9me3 peptide binding. Potency, µM (titrated, usually from 114 µM), actives largely listed as inhibitors. 0.56% of 390,000 active; note: nearly all actives have a fitted effect of over 70% in size
Target sequence (P83916 whole entry, looked up): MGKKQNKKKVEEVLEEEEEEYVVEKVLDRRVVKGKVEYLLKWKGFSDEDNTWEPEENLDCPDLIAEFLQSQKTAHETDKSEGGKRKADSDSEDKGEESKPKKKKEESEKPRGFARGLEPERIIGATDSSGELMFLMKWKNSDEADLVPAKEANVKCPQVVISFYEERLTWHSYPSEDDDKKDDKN
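Compound inhibition of the preformed complex between 50 nM HP1-beta and 50 nM biotinylated H3K9me3 peptide was read by AlphaScreen. Buffer was PBS pH 7.4 with 0.01% Tween-20. Incubations ran 30 min at room temperature, with 10 ug/mL donor/acceptor beads.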
BAZ2B inh = inhibitors of human BAZ2B bromodomain; Q9UIF8; AlphaScreen BAZ2B-H3K14Ac peptide displacement; Potency, µM (top dose mostly 114 µM), hits mostly inhibitors; 4.4% of 360,000 active; note: nearly all actives have a fitted effect of over 60% in size
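Compounds, titrated to a top concentration of 110 uM, were incubated 30 min at room temperature with preformed BAZ2B/acetyl-K14 H3 peptide complex (50 nM each). Proximity signal was measured by AlphaScreen after 20 min with beads.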
PLK1 PBD inh = inhibitors of human PLK1 polo-box domain binding; P53350; Plk1 PBD binding of FITC phosphopeptide, fluorescence polarization; Potency, µM, usual class: inhibitors; 2.8% of 360,000 active; note: series mostly up to about 57 µM; nearly all actives have a fitted effect of over 65% in size
G9a block = inhibitors of human histone lysine methyltransferase G9a; Q96KQ7; G9a H3K9 monomethylation, AlphaScreen, 2 h; Potency, µM (highest dose often 102 µM), usual class: inhibitors; 8.8% of 350,000 active; AID 504332; note: nearly all actives have a fitted effect of over 75% in size
Target sequence (Q96KQ7 913-1193 limits assumed): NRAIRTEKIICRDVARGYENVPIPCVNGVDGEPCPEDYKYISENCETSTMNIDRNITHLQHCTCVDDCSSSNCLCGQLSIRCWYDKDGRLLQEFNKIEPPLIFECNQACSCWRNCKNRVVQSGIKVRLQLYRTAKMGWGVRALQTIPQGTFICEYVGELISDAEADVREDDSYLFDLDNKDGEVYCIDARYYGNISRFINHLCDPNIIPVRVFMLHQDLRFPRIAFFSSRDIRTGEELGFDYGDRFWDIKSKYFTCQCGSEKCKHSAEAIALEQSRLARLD
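G9a (20 nM) was preincubated 15 min with compound, then reacted 2 h at room temperature with 500 nM biotin-H3K9 peptide and 20 µM SAM. Monomethyl-H3K9 detected by AlphaScreen using anti-H3K9me1 antibody.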
Hits are given with their value; i = inactive; ? = inconclusive; nt = no result given; [ ] = another dose, or the depositor's remark. Hits are enriched below; roughly 12% of the tested compounds scored in any of these assays. Unless noted, calls come from the whole dose curve; as a rule, active = well fitted curve in the direction sought with a large enough effect; inconclusive = small, poorly fitted or top-dose-only effect, or another doubt; inactive = no such curve, though single readings can be large; an effect the other way counts as inactive or inconclusive.

SMILES | JMJD2A Tudor inh | PI5P4Ka inh | HP1b binding inh | BAZ2B inh | PLK1 PBD inh | G9a block
CCOC(=O)C1CCN(S(=O)(=O)c2ccc3c(c2)CCCN3C(C)=O)CC1 | i | i | i | i | i | i
COc1ccc(Nc2nc(NCc3ccco3)nc(N)c2[N+](=O)[O-])cc1 | i | i | i | i | i | i
COc1ccc(NC(=O)N2CCc3ccccc3C2)cc1 | i | i | i | i | i | i
COC(=O)c1cc(C(=O)Nc2nnc(CC(C)(C)C)s2)cc([N+](=O)[O-])c1 | i | i | ? | i | 19µM | 45µM
CC1=C(C(=O)NC2CCCC(C)C2C)C2(CCCCC2)OC1=O (configuration not stated) | ? | i | i | i | 24µM | i
C=CCN=Cc1c(C)[nH]n(-c2ccccc2)c1=O | i | i | i | i | i | i
c1ccc(-c2csc3ncn4nnnc4c23)cc1 | 14.1µM | i | ? | i | i | i[12.7 µM]
FC(F)(F)C(F)(F)C(F)(F)C(F)(F)C(F)(F)C(F)(F)F | nt | nt | nt | nt | nt | i[12.7 µM]
O=c1c2cccnc2[nH]c(=S)n1Cc1ccccc1 | i | i | i | i | i | i
COc1ccc(C(CC(=O)N2CCOCC2)c2c(OC)cc(OC)c3ccc(=O)oc23)cc1 (configuration not stated) | i | i | i | i | i | i[12.7 µM]
Cc1ccc2c(c1)C(c1ccncc1)=NNC(c1ccccc1)=N2 | i | i | i | i | 21µM | i
C=CCNC(=S)Nc1cccc2ccccc12 | i | nt | i | i | i | 45µM
O=C(O)C1=CCC=CC1C(=O)O (configuration not stated) | nt | i | nt | nt | ? | nt
COc1cc(S(=O)(=O)N2CCOCC2)ccc1NC(=O)CSc1nnc(N)s1 | i | i | i | i | i | 45µM
O=C(COC(=O)c1cccc(S(=O)(=O)N2CCOCC2)c1)NC1CCCCC1 | nt | i | nt | nt | i | nt
Cc1ccc(N2CCN(C(=S)c3ccc(-c4cccc([N+](=O)[O-])c4)o3)CC2)cc1 | ? | i | ? | ? | 30µM | 8.9µM
CC(C)CC(=O)NC(=S)Nc1ccc(S(=O)(=O)N2CCCC2)cc1 | i[11.4 µM] | i | i | i | 23.8µM | 14.1µM
CCCCOc1ccc(C2(C)NC(=O)NC2=O)cc1 (configuration not stated) | 15.8µM | i | i | i | 7.52µM | i
COc1ccc(N2CCN(CC(=O)Nc3c(C)cc(C)cc3C)CC2)cc1 | i | nt | i | i | i | 39.8µM
COc1cc(NC(=O)COc2ccc(Cl)cc2)ccc1NC(=O)C(C)C | i | i | i | i | i | 25µM
O=C(Cn1ncc2c(=O)oc3ccccc3c21)N1CCN(c2ccc(Cl)cc2)CC1 | i | nt | i | nt | nt | i
CCCCOc1c(Br)cc(/C=N/O)cc1OCC | i | i | i | i | i | i
COc1ccc(Nc2sc(C(=O)c3ccccc3)c(N)c2C(=O)Nc2cc(C)ccc2C)c(OC)c1 | ? | nt | ? | i | nt | i
COc1cc(NC(=O)CN2CCN(c3ccccn3)CC2)cc(OC)c1OC | i | i | i | i | i | 45µM
COc1ccc2c(c1)C(O)C(CO)C(C(=O)O)C2 (configuration not stated) | i | i | i | nt | i | nt
SMILES | JMJD2A Tudor inh | PI5P4Ka inh | HP1b binding inh | BAZ2B inh | PLK1 PBD inh | G9a block
Nc1nc(CN2CCOCC2)cs1 | 22.4µM | i | i | i | 23.8µM | i[12.7 µM]
CC(=C\c1ccco1)/C=C1/SC(=S)N(CC(=O)O)C1=O | i | i | i | 50µM | i | 40µM
CCOCCCn1c(=S)[nH]c2cc(C(=O)N3CCC(C(N)=O)(N4CCCCC4)CC3)ccc2c1=O | 22µM | i | i | i | i | ?
COc1ccc(-c2cc(C)no2)cc1S(=O)(=O)N1CC(=O)Nc2ccccc21 | i | i | i | i | i | 50.1µM
CC(C(=O)Nc1ccc(C(=O)O)c(O)c1)N1C(=O)/C(=C\c2ccco2)SC1=S (configuration not stated) | i | ? | i | 28µM | 9.5µM | 14µM
COC(=O)c1ccccc1NC(=O)C1CCCN(c2nnc(C)c3c(C)n(-c4ccccc4)nc23)C1 (configuration not stated) | i | nt | i | 79µM | nt | ?
